For 90 compounds, inhibition results are on record in PubChem BioAssay AID624125 (The Scripps Research Institute Molecular Screening Center, 2012).

Hit rate of the full screen: of about 360,000 compounds, about 2,600 (0.72%) were called active. The full list was thinned out, with actives kept by preference. Values without a mark were called inactive.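 Rule for the calls: active = inhibition above its plate's cutoff, the mean inhibition of sample wells plus 3 SD (cut at about 27% in these data); inactive = the rest.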

Sequence of Muscarinic acetylcholine receptor M4 (Homo sapiens) (P08173 whole entry, looked up): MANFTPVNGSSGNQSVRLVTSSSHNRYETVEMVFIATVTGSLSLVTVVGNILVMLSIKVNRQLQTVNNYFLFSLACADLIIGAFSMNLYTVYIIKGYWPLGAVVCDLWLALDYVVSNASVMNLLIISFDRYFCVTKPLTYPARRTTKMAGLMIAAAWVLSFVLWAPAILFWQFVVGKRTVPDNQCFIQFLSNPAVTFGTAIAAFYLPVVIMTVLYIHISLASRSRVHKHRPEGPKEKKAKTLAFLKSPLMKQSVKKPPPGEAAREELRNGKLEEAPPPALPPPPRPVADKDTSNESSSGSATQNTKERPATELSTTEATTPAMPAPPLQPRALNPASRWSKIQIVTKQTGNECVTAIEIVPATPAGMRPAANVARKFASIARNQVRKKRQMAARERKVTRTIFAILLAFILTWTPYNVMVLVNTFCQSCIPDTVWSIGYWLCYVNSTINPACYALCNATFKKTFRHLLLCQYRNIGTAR

This assay concerns the target Muscarinic acetylcholine receptor M4 (Homo sapiens) (UniProt P08173). Description: human M4 muscarinic receptor antagonists, primary screen, CHO cells, Fluo-8 calcium fluorescence (AID 624125).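 Note: 0% = acetylcholine EC80 with DMSO and 100% = DMSO without agonist.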 The conditions noted are these: CHO-hM4 cells, ACh EC80, Fluo-8 calcium fluorescence; at 3 µM; stronger effect = higher value.
`Cc1ccc(S(=O)(=O)N2CCOCC2)cc1C(=O)NC(=S)N(Cc1ccccc1)C(C)C`: the inhibition (in general, the relative decrease from the control value, in per cent) was 0.9%.

Regarding `CC1CCc2c(sc3c2C2=NS(=O)(=O)CCN2C=N3)C1` (stereo not given), the inhibition is -3.55%.

For `CCCC(C(=O)OCCN(CC)CC)(c1ccccc1)c1ccccc1`, the inhibition is 42.8% (active).

As to `Cc1cc(C)nc(NS(=O)(=O)c2ccc(N3C(=O)C4CCCCC4C3=O)cc2)n1` (stereo not given), the inhibition was -3.19%.

On to `NC(=O)c1cc(S(=O)(=O)NCCCc2ccco2)cs1`, for which the inhibition is 3.61%.

Regarding `CCN(CC(=O)NCc1cccs1)S(=O)(=O)c1ccc(NC(C)=O)cc1`, the inhibition is 16.2%.

Turning to `Cc1n[nH]c(=O)n1-c1ccc(Oc2ccccc2)cc1`, the inhibition is -7.75%.

Consider `Cc1ccc(C)c(S(=O)(=O)Nc2cccc(-n3cnnn3)c2)c1`, for which the inhibition was 4.01%.

For `CSCCC1NC(=O)N(CC(=O)Nc2cccc(S(=O)(=O)N3CCCCCC3)c2)C1=O` (stereo not given), the inhibition was -15.2%.

As to `Cc1ccc(C)c(NC(=O)C(OC(=O)c2ccc(C)s2)c2ccccc2)c1` (stereo not given), the inhibition was -13.1%.

`CCc1cc2c(NC3CCCC3)ncnc2s1`: the inhibition is 11.2%.

Take `COc1ccc(C(=O)OCC(=O)NCC2CCCO2)cc1[N+](=O)[O-]` (stereo not given): the inhibition is -10.6%.

As to `COc1cc2c(cc1OC)C(c1cccc([N+](=O)[O-])c1)=NCC2`, the inhibition is -14.9%.

Turning to `COC(CCN(C)C)(c1ccccc1)c1ccccc1`, the inhibition is 3.06%.

For the compound `Cc1cccc2c1N(CCOc1ccccc1)C(=O)C2=O`, the inhibition is -0.73%.

`CCCCOc1ccc(C(C)(O)CCN2CCOCC2)cc1` (stereo not given): the inhibition is 3.58%.

As to `CCS(=O)(=O)c1ccc2c(c1)N(S(=O)(=O)c1ccccc1)CC(C(=O)O)O2` (stereo not given), the inhibition is 0.74%.

Regarding `COc1cc(/C=C(/NC(=O)c2ccccc2)C(=O)Nc2cccc(O)c2)c([N+](=O)[O-])cc1OC`, the inhibition is -11.4%.

Consider `OCC1(CCc2ccccc2)CCN(Cc2ccc3nsnc3c2)CC1`, for which the inhibition was 8.32%.

Take `O=C(OC1CC2CC1[C@H]1CCCCN1C2=O)N1CCOCC1` (stereo not given in full): the inhibition was -3.15%.

For the compound `Cc1ccc(C(=O)OCC(=O)NC(=O)Cc2ccccc2)c(O)c1`, the inhibition is 3.16%.

In the case of `CCn1ccnc1CN(C)Cc1nc(-c2ccc3c(c2)OCO3)no1`, the inhibition is 1.6%.

Regarding `O=C(COC(=O)c1ccc(S(=O)(=O)Nc2ccccc2)cc1)NCC1CCCO1` (stereo not given), the inhibition was 0.71%.

For `Nc1c(C(=O)Nc2ccc3c(c2)OCCO3)nnn1Cc1ccccc1`, the inhibition was 1.65%.

In the case of `CCC1SC(CC)C(=O)N(CC(=O)NC2CCCCC2)C1=O` (stereo not given), the inhibition was 4.12%.

As for `COc1ccc(C(CNCC(=O)Nc2ccccc2F)N(C)C)cc1` (stereo not given), the inhibition is -5.27%.

Regarding `COC(=O)[C@@H](NC(=O)Nc1cc(Cl)ccc1C)C(C)C`, the inhibition is 8.25%.

In the case of `CN(CC1CCCN(CCc2cccc(C(F)(F)F)c2)C1)C(=O)c1ccc2nc[nH]c2c1` (stereo not given), the inhibition was 41% (active).

Turning to `O=C(c1ccccc1F)N1CCN(S(=O)(=O)c2ccc(Br)cc2)CC1`, the inhibition is 3.23%.

Regarding `COc1ccccc1C(CNC(=O)c1ccc(C)c(S(=O)(=O)N2CCCCC2)c1)N(C)C` (stereo not given), the inhibition was 51.6% (active).

Consider `c1ccc2cc3[nH]c(CN4CCCCC4)nc3cc2c1`, for which the inhibition is -0.37%.

In the case of `CN(Cc1cccnc1)C(=O)c1cc(COc2ccc3ncccc3c2)on1`, the inhibition is 44.2% (active).

On to `CC1(C(=O)NS(=O)(=O)c2ccccc2Cl)CCN1C(=O)c1cccc(F)c1` (stereo not given), for which the inhibition is 3.33%.

Regarding `Cc1c(C(=O)NC2CCCCC2)oc2ccccc12`, the inhibition was -11.4%.

For the compound `CC(C)(C)C(=O)/C(C#N)=C/c1ccc(O)cc1`, the inhibition is 3.63%.

In the case of `O=[N+]([O-])c1c(NCCO)cc(Sc2nc3ccccc3s2)c2nonc12`, the inhibition is 74.6% (active).

`Cc1cccc(NC(=O)c2nc(S(=O)(=O)Cc3ccccc3)ncc2Cl)c1`: the inhibition was 51.3% (active).

In the case of `CC1CCc2sc(C(=O)N/N=C/C3CCCCC3)cc2C1` (stereo not given), the inhibition was -5.14%.

For `CCOC(=O)C1Nc2ccc(C(F)(F)F)cc2C2C=CCC12` (stereo not given), the inhibition is -1.13%.

On to `Cc1ccc(C(=O)NCC(c2cccs2)N(C)C)cc1S(=O)(=O)N1CCOCC1` (stereo not given), for which the inhibition is 8.72%.

Take `COc1ccc2[nH]c3c(C)c4cc[n+](C)cc4c(C)c3c2c1`: the inhibition was 1.89%.

For the compound `CCOc1ccc(NS(=O)(=O)c2ccc(C(=O)NC3CCN(Cc4ccccc4)CC3)cc2)cc1`, the inhibition was 6.63%.

For the compound `COc1ccc(-c2nc(N)sc2C2(O)C(=O)Nc3c(Br)cc(F)cc32)cc1OC` (stereo not given), the inhibition is -0.95%.

On to `CCc1ccc(CN(C)C(C)C(=O)Nc2ccc(S(=O)(=O)N3CCCC3)cc2)cc1` (stereo not given), for which the inhibition is 26.6% (active).

For `CCn1c(CNC(=O)c2cc(OC)c(OC)c(OC)c2)cc2cc(C)ccc21`, the inhibition was 28.2% (active).

Consider `COc1ccc(NS(=O)(=O)c2ccc(Oc3c(C#N)cccc3C#N)cc2)cc1`, for which the inhibition is 15%.

As to `CS(=O)(=O)N1CCN(CC(=O)NC2CCCC2)CC1`, the inhibition was 1.25%.

`Cn1nc(C(F)(F)F)c(C(=O)Nc2cccc(C(F)(F)F)c2)c1SCc1ccc(Cl)cc1`: the inhibition is 33.8% (active).

On to `CN(C)Cc1ccc(F)cc1Sc1cc(Cl)ccc1Cl`, for which the inhibition was 43.8% (active).

Turning to `Cn1nccc1C(=O)NC1CCCc2c1cnn2-c1ccc(F)cc1F` (stereo not given), the inhibition was 4.7%.

Consider `CN1C(=O)CC(N2CCN(c3ccccn3)CC2)C1=O` (stereo not given), for which the inhibition was 2.5%.

As to `O=c1[nH]c(=O)n(Cc2ccco2)c2c1C(C(F)(F)F)(C(F)(F)F)N=C(c1ccco1)N2`, the inhibition was 4%.

Regarding `CC(O)C(NS(=O)(=O)c1ccc(Cl)cc1)C(=O)OCc1cc([N+](=O)[O-])cc2c1OCOC2` (stereo not given), the inhibition is 5.24%.

Take `CCC(=O)Nc1cc(C(F)(F)F)ccc1N1CCCC1`: the inhibition was 3.82%.

Regarding `CC1(c2cccc(Br)c2)NC(=O)N(CC(=O)NCCC2=CCCCC2)C1=O` (stereo not given), the inhibition is -1.54%.

Take `CCC(=O)OCc1c(C(F)(F)F)nn(C)c1Oc1cccc(C(F)(F)F)c1`: the inhibition is 9.7%.

`Cc1ccc2c(C)c(C(=O)N(C)Cc3ccncn3)oc2c1C`: the inhibition is -3%.

Turning to `CCN1/C(=C\c2ccc3ccccc3[n+]2CC)Sc2cc(C)ccc21`, the inhibition is 34% (active).

`O=C(CS(=O)(=O)Cc1ccccc1)Nc1cccnc1`: the inhibition is -2.16%.

With `CCC(=O)c1ccc(OCC(=O)N(CC)CC2COc3ccccc3O2)cc1` (stereo not given), the inhibition was -18.3%.

With `CC(C)C(NS(=O)(=O)c1cccs1)C(=O)Nc1nc(C(C)(C)C)cs1` (stereo not given), the inhibition was -1.31%.

For `COc1ccc([C@H]2C[C@@H](n3cc(COC(=O)c4ccccc4)nn3)[C@H](O)CN2C(=O)c2cccs2)cc1`, the inhibition is -7.8%.

With `O=C1CCCc2nn(-c3ccccc3)nc21`, the inhibition is 2.29%.

As to `C[C@H]1CN([C@@H](C)CO)C(=O)CCCn2nncc2CO[C@@H]1CN(C)S(=O)(=O)c1cccc(C#N)c1`, the inhibition was -12.9%.

Turning to `CN(CCC#N)c1ncnc2scc(-c3ccccc3)c12`, the inhibition is -1.83%.

For `c1ccc2c(c1)OCC(CNc1ncnc3nc[nH]c13)O2` (stereo not given), the inhibition was 65.3% (active).

For `CCCN1C(=O)C(NC(C)=O)c2cc(OC)ccc21` (stereo not given), the inhibition was 13.9%.

On to `CN(CCc1ccccc1)c1ccc([N+](=O)[O-])cn1`, for which the inhibition is 10.7%.

In the case of `CC(C)CCNC(=O)c1[nH]c(C(F)(F)F)nc1-c1ccccc1`, the inhibition is 2.39%.

In the case of `CCCC(=O)Nc1ncnc2c1ncn2[C@@H]1O[C@@H]2OP(=O)(O)OC[C@H]2[C@H]1OC(=O)CCC`, the inhibition was -12.4%.

As to `COC(=O)c1ccc2nc(-c3ccccc3)c(Cc3ccc(OC)cc3C)n2c1`, the inhibition is 11.4%.

For the compound `COc1cccc(CNc2nc(NCc3cccs3)nc3ccsc23)c1`, the inhibition is 48.6% (active).

For the compound `CC(C)(O)C#Cc1ncc(C(F)(F)F)cc1Cl`, the inhibition was 3.84%.

Regarding `O=C(O)C(c1ccccc1)C1(O)CCCCC1` (stereo not given), the inhibition is -13.2%.

For the compound `O=C(C[C@H]1C/C=C\C[C@@H](NC(=O)OCC2c3ccccc3-c3ccccc32)C(=O)O[C@@H](c2ccccc2)CNC1=O)N[C@H](CO)Cc1ccccc1`, the inhibition is -3.13%.

In the case of `CCOC(=O)[C@H]1[C@H]2COc3cc(OC)ccc3[C@@H]2N2C(=O)CN(Cc3ccc(Cl)cc3)C(=O)[C@@]12C`, the inhibition is 2.23%.

Take `CCCS(=O)(=O)Nc1ccc(-c2cn3c(n2)SCC3)cc1`: the inhibition was 4.45%.

Consider `CC1CCN(C(=O)c2ccc(S(=O)(=O)Cc3cc(F)ccc3F)c([N+](=O)[O-])c2)CC1`, for which the inhibition was -7.53%.

`COc1ccc(NS(=O)(=O)c2ccc(N3CCOCC3)c(NC(=O)c3ccccc3Br)c2)cc1`: the inhibition is -9.67%.

As to `CC(C)Cc1cc(C(=O)NCCc2ccccc2)no1`, the inhibition is 101% (active).

For the compound `O=C1CCCC(O)=C1N=Nc1ccc2ncsc2c1`, the inhibition was 9.09%.

Turning to `COc1cc(C(=O)NCc2nnc(SCC(=O)Nc3nc4ccc(C)cc4s3)o2)cc(OC)c1OC`, the inhibition was 1.54%.

With `CC(=O)N1CCCc2cc(S(=O)(=O)N3CCCC(C(=O)N4CCN(c5cccc(Cl)c5)CC4)C3)ccc21` (stereo not given), the inhibition was 43.8% (active).

As to `NC1=NC(=O)S/C1=C\c1ccc(O)cc1`, the inhibition was 0.37%.

For the compound `O=C(NNC(=O)C1C2CCC(C2)C1C(=O)O)c1ccc(Cl)cc1` (stereo not given), the inhibition is 2.59%.

Take `Cc1ccccc1C(OCCN(C)C)C1CCCCC1` (stereo not given): the inhibition is 83% (active).

Regarding `CN(Cc1nc(-c2cnccn2)no1)Cc1n[nH]c2c1CCCCC2`, the inhibition is 37.3% (active).

Turning to `COc1cccc(-c2noc(C3CCCN(C(=O)c4ccc(F)cc4)C3)n2)c1` (stereo not given), the inhibition is -18%.

Consider `CN(C)c1ccc(N/C=C/C(=O)C(F)(F)F)cc1`, for which the inhibition is -4.11%.

As to `CCCCNC(=O)N1CCN(S(C)(=O)=O)CC1`, the inhibition is 10.9%.
